Reference: the supplement of paper PMC10849652
Targets with a hit are over-represented here; the source holds about 8,800 in all. About 0.5% of all pairs of compound and target were hits. Unmarked numbers belong to inactive results.

How the values were obtained:
Test in all cases: log2 fold change, soluble protein after heating vs DMSO (PISA); higher = thermal stabilisation; K562 lysate, 10 uM; active = over 0.2 and 3.5 SD of the protein, either way, in both replicates (recomputed)
nilotinib = compound: Cc1cn(-c2cc(NC(=O)c3ccc(C)c(Nc4nccc(-c5cccnc5)n4)c3)cc(C(F)(F)F)c2)cn1 [nilotinib]
In short: (§1)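 Quantification was by TMTpro 16plex LC-MS/MS with equalised channel sums, applied to the supernatant after 21,000xg for 90 min. Samples were crude K562 extract at 1 mg/mL protein in PBS pH 7.4 with 1 mM MgCl2, treated with 10 μM compound for 30 min, heated for 3 min across 48°C-58°C, pooled and brought to 0.5% NP-40 at 4°C. Values are log-two fold changes in thermal stability relative to solvent controls, from duplicates.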

[1] = compound: Cc1nc(Nc2n[nH]c3c2CN(C(=O)N[C@H](CN(C)C)c2ccccc2)C3(C)C)c2sccc2n1
In short: as §1

dasatinib = compound: Cc1nc(Nc2ncc(C(=O)Nc3c(C)cccc3Cl)s2)cc(N2CCN(CCO)CC2)n1 [dasatinib]
In short: as §1

[2] = compound: Cc1ncc(-c2ccnc(Nc3ccc(S(C)(=O)=O)cc3)n2)n1C(C)C
In short: as §1

[3] = compound: Cn1cc(-c2ccc3c(c2)CCN3C(=O)Cc2cccc(C(F)(F)F)c2)c2c(N)ncnc21
In short: as §1

quisinostat = compound: Cn1cc(CNCC2CCN(c3ncc(C(=O)NO)cn3)CC2)c2ccccc21 [quisinostat]
In short: as §1

tipifarnib = compound: Cn1cncc1[C@@](N)(c1ccc(Cl)cc1)c1ccc2c(c1)c(-c1cccc(Cl)c1)cc(=O)n2C [tipifarnib]
In short: as §1

[4] = compound: NC(=O)Nc1cc(-c2cccc(F)c2)sc1C(=O)N[C@H]1CCCNC1
In short: as §1

[5] = compound: NC(=O)c1cnc(N[C@@H]2CCCC[C@@H]2N)nc1Nc1cccc(-n2nccn2)c1
In short: as §1

[6] = compound: NC1(c2ccc(-c3nc4ccn5c(=O)[nH]nc5c4cc3-c3ccccc3)cc2)CCC1
In short: as §1

Sequence of UniProt P28676 (P28676 whole entry, looked up): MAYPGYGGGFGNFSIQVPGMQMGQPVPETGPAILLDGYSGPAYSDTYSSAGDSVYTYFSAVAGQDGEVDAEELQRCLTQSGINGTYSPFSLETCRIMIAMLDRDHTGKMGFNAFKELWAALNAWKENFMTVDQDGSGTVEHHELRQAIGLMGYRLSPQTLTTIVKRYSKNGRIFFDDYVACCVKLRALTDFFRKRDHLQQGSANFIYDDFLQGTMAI
Sequence of UniProt P11171 (P11171 whole entry, looked up): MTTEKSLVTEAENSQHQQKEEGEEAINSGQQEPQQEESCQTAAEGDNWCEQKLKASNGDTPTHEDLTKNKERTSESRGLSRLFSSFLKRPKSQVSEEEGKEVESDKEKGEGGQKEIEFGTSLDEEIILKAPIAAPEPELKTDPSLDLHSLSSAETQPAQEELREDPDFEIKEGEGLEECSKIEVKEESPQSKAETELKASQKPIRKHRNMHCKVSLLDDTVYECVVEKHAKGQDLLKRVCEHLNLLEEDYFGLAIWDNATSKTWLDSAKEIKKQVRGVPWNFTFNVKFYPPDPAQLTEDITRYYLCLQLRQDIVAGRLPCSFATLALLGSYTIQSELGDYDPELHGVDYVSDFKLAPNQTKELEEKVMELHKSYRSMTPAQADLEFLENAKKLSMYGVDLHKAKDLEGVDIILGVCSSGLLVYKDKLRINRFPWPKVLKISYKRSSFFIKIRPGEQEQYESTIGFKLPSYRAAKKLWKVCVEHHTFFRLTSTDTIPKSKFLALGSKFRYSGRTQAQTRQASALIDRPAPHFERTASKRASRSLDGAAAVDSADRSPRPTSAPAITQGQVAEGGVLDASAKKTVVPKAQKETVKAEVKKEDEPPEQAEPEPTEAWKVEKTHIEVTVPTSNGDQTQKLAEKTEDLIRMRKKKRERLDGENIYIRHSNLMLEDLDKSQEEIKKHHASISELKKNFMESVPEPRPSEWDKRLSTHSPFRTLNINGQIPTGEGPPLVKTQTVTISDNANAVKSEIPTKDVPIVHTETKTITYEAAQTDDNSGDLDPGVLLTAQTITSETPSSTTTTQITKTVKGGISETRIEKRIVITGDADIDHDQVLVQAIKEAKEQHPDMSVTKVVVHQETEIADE
Sequence of UniProt P0C2W1 (P0C2W1 whole entry, looked up): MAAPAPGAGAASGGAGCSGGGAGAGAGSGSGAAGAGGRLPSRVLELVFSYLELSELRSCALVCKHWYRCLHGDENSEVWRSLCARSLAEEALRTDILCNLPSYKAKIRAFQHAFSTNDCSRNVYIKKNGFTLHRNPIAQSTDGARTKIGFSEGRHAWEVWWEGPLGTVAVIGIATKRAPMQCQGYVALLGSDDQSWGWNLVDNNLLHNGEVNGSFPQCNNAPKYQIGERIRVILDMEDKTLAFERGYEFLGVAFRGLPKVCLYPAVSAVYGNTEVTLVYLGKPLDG
Sequence of UniProt Q9UKR5 (Q9UKR5 whole entry, looked up): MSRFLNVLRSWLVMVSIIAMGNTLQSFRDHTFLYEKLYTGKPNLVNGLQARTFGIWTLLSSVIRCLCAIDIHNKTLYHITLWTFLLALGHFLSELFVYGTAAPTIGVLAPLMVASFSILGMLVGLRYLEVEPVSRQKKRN
Sequence of UniProt Q09472 (Q09472 whole entry, looked up): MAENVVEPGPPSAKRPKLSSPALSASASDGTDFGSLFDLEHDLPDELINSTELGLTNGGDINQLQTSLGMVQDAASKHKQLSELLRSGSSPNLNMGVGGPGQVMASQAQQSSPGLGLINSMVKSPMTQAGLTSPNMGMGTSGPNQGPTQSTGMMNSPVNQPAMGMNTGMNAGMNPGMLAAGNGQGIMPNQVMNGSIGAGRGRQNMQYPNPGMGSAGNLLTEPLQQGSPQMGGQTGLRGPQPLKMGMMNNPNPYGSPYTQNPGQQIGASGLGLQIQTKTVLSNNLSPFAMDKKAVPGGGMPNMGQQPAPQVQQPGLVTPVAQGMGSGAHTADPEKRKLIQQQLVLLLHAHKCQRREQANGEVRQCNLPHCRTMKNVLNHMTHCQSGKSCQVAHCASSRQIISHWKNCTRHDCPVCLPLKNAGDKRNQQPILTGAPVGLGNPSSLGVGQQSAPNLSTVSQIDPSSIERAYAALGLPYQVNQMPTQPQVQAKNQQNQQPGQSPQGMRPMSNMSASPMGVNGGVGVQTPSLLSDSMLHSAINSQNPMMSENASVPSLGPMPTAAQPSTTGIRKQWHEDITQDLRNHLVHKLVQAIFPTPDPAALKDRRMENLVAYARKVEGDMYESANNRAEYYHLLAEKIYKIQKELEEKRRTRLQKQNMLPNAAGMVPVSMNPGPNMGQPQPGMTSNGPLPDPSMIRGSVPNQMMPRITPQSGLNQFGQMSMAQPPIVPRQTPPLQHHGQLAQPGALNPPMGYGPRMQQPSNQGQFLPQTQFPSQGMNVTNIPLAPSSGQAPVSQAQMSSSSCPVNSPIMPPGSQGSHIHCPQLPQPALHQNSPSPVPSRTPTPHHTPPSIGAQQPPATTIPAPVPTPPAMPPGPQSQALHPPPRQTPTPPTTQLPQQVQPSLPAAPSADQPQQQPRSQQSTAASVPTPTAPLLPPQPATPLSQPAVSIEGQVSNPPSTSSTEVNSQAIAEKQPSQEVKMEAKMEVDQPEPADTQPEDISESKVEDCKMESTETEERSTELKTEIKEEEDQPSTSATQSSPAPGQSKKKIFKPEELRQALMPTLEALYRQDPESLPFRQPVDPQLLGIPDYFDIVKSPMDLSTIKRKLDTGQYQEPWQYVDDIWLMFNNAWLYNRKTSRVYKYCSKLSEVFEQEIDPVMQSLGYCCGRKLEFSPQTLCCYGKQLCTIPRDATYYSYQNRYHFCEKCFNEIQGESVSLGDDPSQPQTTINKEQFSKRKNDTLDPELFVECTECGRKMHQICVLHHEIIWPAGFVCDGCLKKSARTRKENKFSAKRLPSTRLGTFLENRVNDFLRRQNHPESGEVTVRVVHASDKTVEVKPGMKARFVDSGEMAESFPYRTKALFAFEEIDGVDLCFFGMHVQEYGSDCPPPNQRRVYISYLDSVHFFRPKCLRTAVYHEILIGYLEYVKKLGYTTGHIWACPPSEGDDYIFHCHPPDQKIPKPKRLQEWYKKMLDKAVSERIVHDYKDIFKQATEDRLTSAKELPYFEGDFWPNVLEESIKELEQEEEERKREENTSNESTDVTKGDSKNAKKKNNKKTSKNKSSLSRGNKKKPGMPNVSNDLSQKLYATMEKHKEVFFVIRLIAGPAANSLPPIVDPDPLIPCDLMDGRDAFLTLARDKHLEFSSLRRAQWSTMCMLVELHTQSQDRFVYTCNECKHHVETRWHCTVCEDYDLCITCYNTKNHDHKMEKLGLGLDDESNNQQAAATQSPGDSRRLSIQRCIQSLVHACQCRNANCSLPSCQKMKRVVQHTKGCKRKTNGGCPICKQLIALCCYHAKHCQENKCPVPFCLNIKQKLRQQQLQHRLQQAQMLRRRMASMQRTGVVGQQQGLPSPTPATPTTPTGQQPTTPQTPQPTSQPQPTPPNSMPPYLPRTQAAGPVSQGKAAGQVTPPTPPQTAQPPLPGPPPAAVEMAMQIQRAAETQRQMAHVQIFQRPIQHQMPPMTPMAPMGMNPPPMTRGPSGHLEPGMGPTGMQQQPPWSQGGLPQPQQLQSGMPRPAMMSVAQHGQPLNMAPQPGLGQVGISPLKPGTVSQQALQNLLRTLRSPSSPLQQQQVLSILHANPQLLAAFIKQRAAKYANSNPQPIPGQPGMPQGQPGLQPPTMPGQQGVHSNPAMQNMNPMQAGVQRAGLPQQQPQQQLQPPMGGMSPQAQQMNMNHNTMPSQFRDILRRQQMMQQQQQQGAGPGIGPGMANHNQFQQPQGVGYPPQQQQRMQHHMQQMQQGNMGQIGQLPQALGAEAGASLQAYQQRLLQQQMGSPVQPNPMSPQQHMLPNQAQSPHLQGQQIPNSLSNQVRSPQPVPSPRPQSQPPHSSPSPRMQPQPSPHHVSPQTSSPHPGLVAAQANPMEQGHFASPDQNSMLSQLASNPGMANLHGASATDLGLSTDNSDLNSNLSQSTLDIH
Sequence of UniProt Q14153 (Q14153 whole entry, looked up): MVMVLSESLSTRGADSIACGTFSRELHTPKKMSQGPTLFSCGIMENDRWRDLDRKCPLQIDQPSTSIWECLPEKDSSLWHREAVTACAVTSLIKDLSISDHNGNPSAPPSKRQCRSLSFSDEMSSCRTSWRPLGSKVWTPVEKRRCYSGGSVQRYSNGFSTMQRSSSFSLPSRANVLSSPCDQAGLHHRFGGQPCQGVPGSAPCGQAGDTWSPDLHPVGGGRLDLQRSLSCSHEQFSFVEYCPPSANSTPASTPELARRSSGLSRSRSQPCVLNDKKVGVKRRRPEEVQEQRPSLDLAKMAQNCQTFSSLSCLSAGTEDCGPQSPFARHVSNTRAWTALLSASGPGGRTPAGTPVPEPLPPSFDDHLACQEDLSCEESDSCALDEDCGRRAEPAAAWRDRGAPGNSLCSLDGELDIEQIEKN
Sequence of UniProt P58012 (P58012 whole entry, looked up): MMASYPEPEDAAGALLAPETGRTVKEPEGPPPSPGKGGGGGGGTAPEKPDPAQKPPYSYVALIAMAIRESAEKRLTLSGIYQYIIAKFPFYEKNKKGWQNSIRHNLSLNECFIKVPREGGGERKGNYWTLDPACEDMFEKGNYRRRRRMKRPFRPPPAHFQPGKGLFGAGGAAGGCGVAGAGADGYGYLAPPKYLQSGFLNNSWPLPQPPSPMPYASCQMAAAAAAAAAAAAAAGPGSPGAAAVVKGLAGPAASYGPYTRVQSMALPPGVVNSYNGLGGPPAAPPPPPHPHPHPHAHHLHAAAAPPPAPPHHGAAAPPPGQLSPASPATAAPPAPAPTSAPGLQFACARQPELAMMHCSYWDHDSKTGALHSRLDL
Sequence of UniProt Q9NRW4 (Q9NRW4 whole entry, looked up): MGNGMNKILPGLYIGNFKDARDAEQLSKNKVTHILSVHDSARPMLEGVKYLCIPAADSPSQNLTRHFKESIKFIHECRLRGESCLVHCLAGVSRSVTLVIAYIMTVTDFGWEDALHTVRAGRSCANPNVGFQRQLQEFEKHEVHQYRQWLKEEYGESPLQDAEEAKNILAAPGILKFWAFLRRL

Target | log2 fold change (nilotinib) | log2 fold change [1] | log2 fold change (dasatinib) | log2 fold change [2] | log2 fold change [3] | log2 fold change (quisinostat) | log2 fold change (tipifarnib) | log2 fold change [4] | log2 fold change [5] | log2 fold change [6]
GEMIN4 (UniProt P57678) | -0.001 | -0.014 | -0.047 | -0.001 | 0.101 | -0.056 | 0.006 | 0.077 | -0.001 | -0.097
EIF2AK2 (UniProt P19525) | -0.014 | 0.043 | 0.122 | 0.01 | 0.056 | -0.087 | -0.032 | 0.045 | -0.013 | -0.054
ERG28 (UniProt Q9UKR5) | – | – | 0.029 | – | 0.059 | – | – | – | -0.015 | –
FBXO45 (UniProt P0C2W1) | 0.025 | 0.028 | – | -0.088 | – | -0.006 | -0.011 | 0.008 | 0.147 | -0.002
GC isoform 3 (UniProt P02774) | – | – | 0.044 | – | -0.114 | 0.175 | – | -0.076 | – | –
EID1 (UniProt Q9Y6B2) | 0.067 | 0.085 | -0.306 | 0.05 | 0.32 | – | 0.021 | – | – | 0.133
EIF3I (UniProt Q5TFK1) | 0.108 | -0.239 | – | -0.035 | – | – | -0.511 | – | 0.387 | –
GCA (UniProt P28676) | 0.071 | -0.11 | – | 0.096 | – | – | -0.141 | – | -0.118 | -0.017
DST isoform 3 (UniProt Q03001) | – | – | – | – | – | – | – | – | – | -0.071
EWSR1 (UniProt H7BY36) | – | – | -0.104 | – | -0.025 | 0.112 | – | 0.118 | – | –
FBRSL1, A0A3B3IRR3 | 0.034 | 0.022 | 0.01 | 0.013 | -0.042 | 0.031 | -0.073 | 0.029 | – | 0.066
FAM53B (UniProt Q14153) | 0.015 | 0.013 | 0.036 | 0.004 | 0.14 | -0.078 | -0.013 | 0.093 | – | 0.042
DYNC1I2 isoform 2 (UniProt Q13409) | – | – | -0.058 | – | 0.046 | -0.009 | – | 0.024 | -0.008 | -0.025
ESRRB isoform 1 (UniProt O95718) | – | – | – | – | – | – | – | – | – | 0.182
EPB41 isoform 4 (UniProt P11171) | 0.124 | 0.044 | – | -0.165 | – | -0.077 | 0.036 | 0.053 | 0.089 | -0.096
EPB41, A0A2R8Y783 | – | – | 0.028 | – | -0.11 | – | – | – | -0.108 | –
FAT1 (UniProt Q14517) | – | – | – | – | – | 0.572 (active) | – | -0.105 | -0.017 | -0.071
FTSJ1 isoform 2 (UniProt Q9UET6) | – | – | – | – | – | – | – | – | -0.019 | –
EXO5 (UniProt Q9H790) | – | – | – | – | – | -0.082 | – | -0.071 | – | 0.08
EIF2AK3 (UniProt Q9NZJ5) | 0.124 | 0.012 | -0.385 | -0.001 | 0.269 | – | -0.088 | – | 0.104 | -0.166

Target | log2 fold change (nilotinib) | log2 fold change [1] | log2 fold change (dasatinib) | log2 fold change [2] | log2 fold change [3] | log2 fold change (quisinostat) | log2 fold change (tipifarnib) | log2 fold change [4] | log2 fold change [5] | log2 fold change [6]
FAT2 (UniProt Q9NYQ8) | -0.086 | 0.086 | – | 0.014 | – | -0.978 (active) | -0.028 | 0.36 | 0.025 | -0.087
FLT4 (UniProt P35916) | – | – | -0.202 | – | 0.013 | – | – | – | 0.162 | 0.106
FNDC3A (UniProt Q9Y2H6) | -0.057 | -0.125 | – | -0.293 | – | -0.247 | -0.064 | 0.059 | – | -0.03
EPN2 (UniProt I3L356) | -0.248 | 0.062 | – | -0.291 | – | – | 0.238 | – | 0.021 | –
FAM204A (UniProt Q9H8W3) | – | – | – | – | – | -0.129 | – | 0.069 | – | 0.098
FOXJ2 (UniProt Q9P0K8) | 0.033 | 0.29 | 0.056 | 0.077 | 0.018 | – | -0.293 | – | – | -0.111
EP300 (UniProt Q09472) | 0.036 | 0.037 | -0.028 | 0.081 | 0.007 | 0.03 | -0.043 | 0.036 | 0.023 | 0.046
DUSP22 isoform 2 (UniProt Q9NRW4) | -0.039 | -0.073 | -0.022 | 0.064 | -0.001 | – | 0.038 | – | 0.036 | 0.109
FOXL2 (UniProt P58012) | – | – | 0.023 | – | -0.013 | – | – | – | -0.15 | 0.076
GABPB1 isoform 3 (UniProt Q06547) | – | – | -0.086 | – | 0.034 | -0.017 | – | -0.012 | -0.037 | -0.016
EIF2B5, A0A3B3ITK8 | -0.455 | 0.16 | – | -0.134 | – | – | 0.313 | – | -0.054 | –
GART (UniProt C9JZG2) | -0.085 | -0.033 | – | 0.042 | – | -0.373 | -0.101 | -0.02 | 0.139 | –
GAA (UniProt P10253) | 0.058 | 0.115 | – | 0.267 | – | 0.024 | -0.336 | 0.007 | -0.014 | -0.003
DYRK1A isoform 2 (UniProt Q13627) | – | – | – | – | – | -0.095 | – | 0.139 | – | -0.047
FYN (UniProt P06241) | – | – | 0.02 | – | 0.004 | 0.022 | – | -0.029 | -0.025 | 0.043
GAPVD1 (UniProt Q14C86) | – | – | – | – | – | – | – | – | -0.023 | –
DTL (UniProt Q9NZJ0) | 0.005 | -0.022 | 0.044 | -0.052 | 0.066 | -0.227 (active) | 0.036 | 0.025 | – | 0.048
GDE1 (UniProt Q9NZC3) | – | – | 0.012 | – | -0.012 | 0.085 | – | 0.029 | -0.02 | -0.022
FAM111A (UniProt Q96PZ2) | – | – | -0.097 | – | 0.015 | 0.18 | – | 0.039 | 0.035 | -0.037
